About 83,000 compounds went through this panel and 20% of them were active in at least one assay; those are over-represented in the sample as a whole.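 Values shown are percent growth following 48 h exposure of cells in 96-well plates to a single concentration of compound; below 10 was considered active.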 A number with no mark means an inactive call. Activity calls are given as the source filed them.
tested on: PC-3 prostate; test: NCI-60 one-dose screen, 48 h (100 = growth as untreated, 0 = no growth, -100 = all killed); settings: 10 µM unless noted
Experimental: Growth inhibition of the PC-3 human tumor cell line is measured as a screen for anti-cancer activity. Cells are grown in 96 well plates and exposed to the test compound for 48 hours. Compounds are tested at a single concentration, which is 10^-5 M for most compounds. The reported endpoint is percent growth (GI% or GIPRCNT), where numbers from 0 - 100% represent growth inhibition, and numbers from -100% - 0 represent cell death. For example, a value of 40 represents 60% growth inhibition. A value of 0 means no net growth occurred over the course of the experiment. A value of -40 indicates 40% of cells at the beginning of the experiment died by the end of the experiment. A value of -100 means all cells are dead at the end of the experiment.
NCI-60 Human Tumor Cell Lines Screen was performed using the standard one-dose NCI protocol, which is described in more detail at https://dtp.cancer.gov/discovery_development/nci-60/default.htm.
Compounds with GIPRCNT values below 10 were considered active. Activity score was based on GIPRCNT using the following formula: […]
Score is 0 for GIPRCNT values of 100 or above, 50 for GIPRCNT values of 0, and 100 for GIPRCNT values of -100.

Row | Compound | growth
1 | C[C@]12CCc3sc(-c4cccc(F)c4)nc3C1=CC[C@@H]1[C@@H]2CC[C@]2(C)C(=O)CC[C@@H]12 | 35%
2 | CC[C@H](C)[C@H](NC(=O)[C@H]1CCCCN1C)C(=O)N(C)[C@H](C[C@@H](OC(C)=O)c1nc(C(=O)NC23CC(C(=O)OC)(C2)C3)cs1)C(C)C | 23.6%
3 | N#CC1(c2ccccc2)CCN(Cc2ccccc2)CC1 | 84.2%
4 | CC(=O)O[C@H](C[C@H](C(C)C)N(C)C(=O)[C@@H](NC(=O)[C@H]1CCCCN1C)C(C)C)c1nc(C(=O)N[C@@H](Cc2ccccc2)C[C@H](C)C(=O)O)c(CCOCc2ccccc2)s1 | 21.9%
5 | CC[C@H](C)[C@H](NC(=O)NC(C)(C)C)C(=O)N(C)[C@H](C[C@@H](OC(C)=O)c1nc(C(=O)N[C@@H](Cc2ccccc2)C[C@H](C)C(=O)OC)cs1)C(C)C | 11.3%
6 | CC(=O)O[C@H]1CC[C@@]2(C)C(=CC[C@H]3[C@@H]4C[C@@H](N5CC5)[C@H](C(C)=O)[C@@]4(C)CC[C@@H]32)C1 | 77.9%
7 | CCOC(=O)CCC(NC(=O)C(Cc1ccc(N(CCCl)CCCl)cc1)NC=O)C(=O)OCC (stereo not given) | 71.7%
8 | CCCCCCCCCCCCNC(c1ccccc1)C(O)c1ccccc1 (stereo not given) | 79.2%
9 | CC[C@H](C)[C@H](NC(=O)N[C@@H](C)c1ccccc1)C(=O)N(C)[C@H](C[C@@H](OC(C)=O)c1nc(C(=O)N[C@@H](Cc2ccccc2)C[C@H](C)C(=O)OC)cs1)C(C)C | 22.6%
10 | Cn1cccc1C1CC(=O)N(CCC[Se]C#N)C1=O (stereo not given) | 6.15% (active)
11 | C/C(=C\c1ccn(-c2ccc(N)c(F)c2)n1)[C@@H]1C[C@@H]2O[C@]2(C)CCC[C@H](C)[C@H](O)[C@@H](C)C(=O)C(C)(C)[C@@H](O)CC(=O)O1 | 14.7%
12 | COC(=O)[C@@H](C)C[C@H](Cc1cn(C)c2ccccc12)NC(=O)c1csc([C@@H](C[C@H](C(C)C)N(C)C(=O)[C@@H](NC(=O)[C@H]2CCCCN2C)C(C)C)OC(C)=O)n1 | 24.3%
13 | C[C@@]12CC[C@@H](O)C[C@@H]1CC[C@H]1[C@H]2CC[C@@]2(C)[C@H](c3ccc(=O)oc3)CC[C@@]12O | -22.5% (active)
14 | CC(=O)O[C@H]1CC[C@]2(C)[C@H]3CC[C@]4(C)[C@@H](OC(C)=O)CC[C@H]4[C@@H]3[C@@H](C)[C@]2(O)C1 | 89.6%
15 | NC(=O)CNc1ccc([As]=[As]c2ccc(NCC(N)=O)cc2)cc1 (stereo not given) | 58.3%
16 | COc1ccc(S(=O)(=O)Nc2c(/C=C\c3cc(OC)c(OC)c(OC)c3)ccc(OC)c2O)cc1OC | 28.2%
17 | O=C(Nc1ccc(Cl)cc1)Nc1nccs1 | 13.3%
18 | COC(=O)[C@@H](C)C[C@H](Cc1ccccc1)NC(=O)c1nc([C@@H](C[C@H](C(C)C)N(C)C(=O)[C@@H](NC(=O)[C@H]2CCCCN2C)C(C)C)OC(C)=O)sc1C | 28.9%
19 | CC(=O)OCC1O[C@@H]([S-])C(OC(C)=O)[C@H](OC(C)=O)[C@@H]1OC(C)=O.[Au+].c1ccc(CN2[CH-]N(Cc3ccccc3)C(c3ccccc3)=C2c2ccccc2)cc1 | 39.4%
20 | O=[N+]([O-])c1cc(I)cc([N+](=O)[O-])c1 | 92.5%

Row | Compound | growth
21 | CC1CCCC(C[N+](C)(C)C)C1=O (stereo not given) | 93.6%
22 | CN(CCCCN(C)CCOS(C)(=O)=O)CCOS(C)(=O)=O | 85.3%
23 | CC(=O)Nc1nc2c(s1)CC[C@@]1(C)C2=CC[C@H]2[C@@H]3CC[C@H](O)[C@@]3(C)CC[C@@H]21 | 67.8%
24 | Cc1cccc(N2CCN(C(C)C#N)CC2)c1 (stereo not given) | 102%
25 | COC(=O)[C@@H](C)C[C@H](Cc1ccc2ccccc2c1)NC(=O)c1csc([C@@H](C[C@H](C(C)C)N(C)C(=O)[C@@H](NC(=O)[C@H]2CCCCN2C)C(C)C)OC(C)=O)n1 | 47.3%
26 | CN(C)CCCOc1ccc2c(c1)c(C(=O)C(=O)NCCO)cn2Cc1ccccc1 | 105%
27 | CN(C)C(=O)Oc1ccccc1-c1ccccc1 | 91.9%
28 | O=C(O)c1ccc([S-])cc1.[Au+].c1ccc(CN2[CH-]N(Cc3ccccc3)C(c3ccccc3)=C2c2ccccc2)cc1 | -25.6% (active)
29 | CN1CC(=O)N(O)C1(C)c1cccnc1 (stereo not given) | 95.8%
30 | CC(=O)C(c1c(O)c2ccccc2oc1=O)c1cc(=O)oc2c1ccc1ccccc12 (stereo not given) | 85.7%
31 | CC1(C)C(C(=O)c2cn(CCCCF)c3ccccc23)C1(C)C | 85%
32 | C/C(=C\c1ccn(-c2ccccc2N)n1)[C@@H]1C[C@@H]2O[C@]2(C)CCC[C@H](C)[C@H](O)[C@@H](C)C(=O)C(C)(C)[C@@H](O)CC(=O)O1 | 14.3%
33 | COc1ccc(/C=C\c2cc(OC)c(OC)c(OC)c2)cc1NC(=O)/C=C/c1ccc(OC)c(OC)c1 | 31.7%
34 | COc1ccc2c(c1)c(-c1nc(-c3c[nH]c4ncccc34)cs1)cn2CCCCN1CCCCC1 | -79% (active)
35 | CC(=O)O[C@H](C[C@H](C(C)C)N(C)C(=O)[C@@H](NC(=O)[C@H]1CCCCN1C)C(C)C)c1nc(C(=O)N[C@@H](Cc2ccccc2)C[C@H](C)C(=O)O)c(C(C)C)s1 | 29.9%
36 | Cc1ccc(S(=O)(=O)F)cc1C(=O)O | 110%
37 | CCOP(=O)(NC[C@H]1O[C@](O)(CO)[C@@H](O)[C@@H]1O)OCC | 85.9%
38 | Cc1ccc(C(Cc2ccccc2)NCCO)cc1 (stereo not given) | 69.4%
39 | N#C[Se]Cc1cc(-c2ccccc2)n(-c2ccc(S(N)(=O)=O)cc2)n1 | -13.1% (active)
40 | CC1[C@H](C)OC(=O)CC(O)CC(O)CC(O)CCC(O)C(O)C[C@]2(O)CC(O)C(C(=O)O)C(CC(OC3O[C@H](C)[C@@H](O)[C@H](N)[C@@H]3O)/C=C/C=C/C=C/C=C/CC/C=C/C=C/[C@H](C)[C@H]1O)O2 (stereo not given in full) | 98.7%
